Hits are enriched below; roughly 11% of the tested compounds scored in any of these assays.
USP28 block: blocks human USP28 ubiquitin-rhodamine cleavage; Q96RU2; purified USP28, Ub-rhodamine cleavage fluorescence, 30 min; inhibition, % at 25 µM; actives 3% (n = 47,000); AID 1645857
USP17 inh: human USP17-like deubiquitinase inhibition. inhibition, % at 50 µM. AID 1645855. actives 6.5% (n = 47,000). purified USP17, Ub-rhodamine cleavage fluorescence, 3 h. A8MUK1
Target sequence (A8MUK1 whole entry, looked up): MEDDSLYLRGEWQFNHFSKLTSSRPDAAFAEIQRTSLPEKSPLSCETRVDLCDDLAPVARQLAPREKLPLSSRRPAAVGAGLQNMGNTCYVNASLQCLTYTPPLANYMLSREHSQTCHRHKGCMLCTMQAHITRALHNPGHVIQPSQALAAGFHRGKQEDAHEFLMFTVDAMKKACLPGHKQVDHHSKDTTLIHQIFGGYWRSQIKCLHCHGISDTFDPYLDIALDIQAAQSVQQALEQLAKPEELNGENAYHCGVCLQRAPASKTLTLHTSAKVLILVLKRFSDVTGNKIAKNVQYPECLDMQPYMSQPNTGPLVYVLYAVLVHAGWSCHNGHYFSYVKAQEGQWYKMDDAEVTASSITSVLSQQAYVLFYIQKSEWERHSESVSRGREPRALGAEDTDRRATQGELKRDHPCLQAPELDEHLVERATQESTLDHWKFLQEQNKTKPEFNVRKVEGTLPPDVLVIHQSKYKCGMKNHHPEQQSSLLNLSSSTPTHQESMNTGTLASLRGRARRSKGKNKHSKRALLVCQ
USP30 inh: inhibitors of human USP30 deubiquitinase; purified USP30, Ub-rhodamine cleavage fluorescence; actives 5.3% (n = 47,000); Q70CQ3; inhibition, % at 25 µM
Starred values were filed as active, the others as inactive; i = inactive; nt = not tested or not shown. Rule as the data show it: active = inhibition above about 30%; inactive = the rest.

SMILES	USP28 block	USP17 inh	USP30 inh
O=C(C1CCCN(S(=O)(=O)Cc2ccccc2)C1)N1CCC(Cc2ccccc2)CC1 (centres undefined)	14	3	31*
Cc1ccc(-c2nc(NC(=O)Nc3ccc(Cl)cc3)sc2C)cc1	0	60*	15
Cc1ccc2nc(Cl)c3cc(C(=O)N4CCC(C)CC4)sc3c2c1	-4	6	10
COCCCN1C(=O)C(CC(=O)Nc2ccc3c(c2)OCCO3)n2c1nc1ccccc12 (centres undefined)	1	18	8
CC(C(=O)N1CCN(c2ccc([N+](=O)[O-])cc2)CC1)N1Cc2ccccc2C1=O (centres undefined)	0	-18	-23
Cc1ccc(C)c(NS(=O)(=O)c2cc(-c3cnc(C4CC4)o3)ccc2C)c1	-4	52*	-2
COc1cc2c(=O)n(Cc3ccccc3)c(=O)n(CC(=O)N3CCCc4ccccc43)c2cc1OC	9	25	34*
CNc1cccc(C2CN(C(=O)c3ccn(C)n3)CCO2)n1 (centres undefined)	-4	0	2
CC(C)NC(=O)c1nc(-c2ccc(-n3cccc3)cc2)no1	-5	21	0
Cc1ccc(CNc2cc(-n3ccnc3)ncn2)cc1C	5	nt	12
Cc1ccc2nc(CNc3ccc(F)cc3C)cc(=O)n2c1	52*	85*	26
COc1ccc(Sc2nc(-c3ccccn3)ncc2OC)cc1	8	6	35*
Clc1ccc2nc3c(c(Nc4[nH]ncc4-c4ccccc4)c2c1)CCC3	13	19	17
Cc1nnc(NCc2cccnc2)c2c1nnn2Cc1ccccc1Cl	18	-2	60*
Cc1ccc(NC(=O)N2CCN(c3cnn4c(C5CC5)nnc4c3)CC2)cc1	18	-1	2
N#Cc1cc2c(nc1SCC(=O)NCc1ccccc1)CCCC2	13	59*	20
CSc1cccc(NC(=O)COc2cccc3ccccc23)c1	35*	41*	78*
Cc1noc(-c2cc(=O)n(CC(=O)NCc3ccccc3Cl)c3ccccc23)n1	-14	-3	-18
CNc1nc2c(c(=O)n1Cc1ccccc1)CCN(C(=O)N1CCOCC1)C2	-7	6	-4
CCOc1cc(CN2CCCC2c2cccc(F)c2)ccc1OCC(N)=O (centres undefined)	-2	-17	-28
CC(=O)N1CCC(N[C@H]2C[C@@H](Cc3cc(-c4ccccc4)on3)C2(C)C)CC1	-13	-18	-10
Clc1cccc(-n2ncc3c2ncn2nc(-c4ccccc4)nc32)c1	-3	-12	-14
COCCCNc1ccc(C(=O)N2CCC3(CC2)OCCO3)cc1S(=O)(=O)Nc1cc(F)ccc1F	7	4	-11
CC(C)C(=O)N1Cc2ccccc2CC2(CCCCN2C)C1 (centres undefined)	3	-1	6
CC1CC(=O)N(Cc2ccc([N+](=O)[O-])cc2)c2ccccc2S1 (centres undefined)	62*	-8	33*
SMILES	USP28 block	USP17 inh	USP30 inh
Cc1nc(-c2ccc(C)c(S(=O)(=O)NC(C)C(=O)Nc3ccc(C)c(F)c3)c2)no1 (centres undefined)	24	3	36*
C=C(C)CSc1nc2sc3c(c2c(=O)n1CCc1ccccc1)CCN(C)C3	-47	-53	-285
Cc1nn2c(C)c(C(=O)NCc3ccc(N(C)C)cc3)cnc2c1-c1ccccc1	0	3	-30
O=C(c1noc2ccc(S(=O)(=O)Nc3cccc(F)c3)cc12)N1CCOCC1	-9	-14	-7
Cc1ccc(S(=O)(=O)c2cnc3ccccc3c2NCc2ccccc2)cc1	-3	1	6
Cc1ncccc1C(=O)N1CCCC2(CNC(=O)c3ccccc3O2)C1 (centres undefined)	-6	5	0
CCN(C(=O)c1cccc2c1SCCC2=O)c1ccc(C)c(C)c1	7	16	7
COc1ccc(-c2nc(C(N)=O)c3[nH]c(=O)n(-c4ccc(OC)c(OC)c4)c3n2)cc1	-9	-10	-13
O=C(N1CCOCC1)N1CC[C@H]2[C@H]1CCN2c1ncccn1	-18	-18	-16
O=C(NCCN1CCOCC1)c1cc(-c2cccnc2)n(-c2ccc(F)cc2)n1	-3	1	17
Cc1ccc(CNC(=O)C2CCCN(c3cnc4nccnc4c3)C2)cc1 (centres undefined)	-248	-138	i
COc1cc(-c2nnc(CSc3ccc(C(F)(F)F)cn3)o2)cc(OC)c1OC	13	27	38*
CCCC(=O)NCc1ccc(-c2nc(C3CC3)ncc2-c2ccccn2)cc1	-2	-1	-7
O=C(NCCN1CCOCC1)c1[nH]nc2c1CCc1ccccc1-2	17	-3	-1
COc1cccc(C(=O)NCc2[nH]nc3ccccc23)c1	28	57*	27
O=C(/C=C/c1ccccc1)Nc1ccc(SC(C(=O)Nc2ccc3c(c2)OCO3)c2ccccc2)cc1 (centres undefined)	-45	-47	-108
COc1ccc(-c2cc(C(=O)N3CCC(Cc4ccccc4)CC3)c3cc(Br)ccc3n2)cc1	-13	-5	-34
O=C1COc2ccc(NC(=O)N3CCN(Cc4ccc5c(c4)OCO5)CC3)cc2N1	9	0	8
CS(=O)(=O)N1CCN(Cc2ccc(=O)n(CC3CC3)c2)CC1	0	22	-16
CCOc1cc(CN2CCC(C(=O)NC(C)c3ccccc3)CC2)ccc1O (centres undefined)	10	3	15
O=C(O)CC1(CC(=O)NCc2ccc(F)cc2)CCCCC1	9	11	21
Cc1ccc(C2CC(=O)c3cnc(NC(=O)C4CC4)nc3C2)cc1 (centres undefined)	1	-12	0
COc1cccc(NC(=O)COc2ccc3c(c2)CCC3)c1	16	8	2
O=C(Nc1ccncc1)c1cc(Br)ccc1F	14	25	35*
CC(=O)N1Cc2ccccc2CC2(CCCN2Cc2cccnc2)C1 (centres undefined)	-14	-25	-58
CCCCN1CC(C(=O)Nc2ccc(C(=O)Nc3ccc(Cl)cc3)cc2)CC1=O (centres undefined)	18	21	64*
Cc1cccc(-n2nc(C)c3c2NC(=O)CC3C(=O)c2cc3ccccc3o2)c1 (centres undefined)	-15	70*	3
CCOC(=O)c1ccc(NC(=O)Cn2cnc3c(nc4n3CCCCC4)c2=O)cc1	14	12	49*
O=C(CCCCn1c(=O)c2ccccc2n(Cc2ccccc2F)c1=O)NCCc1ccccc1	3	56*	0
Cc1cnc(C(=O)N2CCCC(c3ncc(Cc4ccccc4F)o3)C2)cn1 (centres undefined)	7	1	17

Screening results from PubChem BioAssay.
